Four compounds from PubChem BioAssay AID1347140 (National Center for Advancing Translational Sciences (NCATS), 2019) can be followed below.

The list shows a part of the results. Results filed as inconclusive are left out. Unmarked numbers belong to inactive results. The source made the active and inactive calls. Calls follow the shape of the dose curve; as a rule, active = well fitted inhibition curve with a large enough effect; inconclusive = small, poorly fitted or top-dose-only effect; inactive = no such curve, though single readings can be large or run the other way.

The experiment can be described thus: qHTS of pediatric cancer cell lines to identify multiple opportunities for drug repurposing: Orthogonal 3D viability screen for MG 63 (6-TG R) cells. The settings on record: MG-63 (6-TG R) 3D spheroid viability, PI/Hoechst imaging, 72 h; series mostly up to 30.7 µM; activity, negative = reduced viability: at the top concentration. The text has this: Drug repurposing or repositioning has been offered as a strategy for drug development in oncology programs. This approach has special potential for childhood cancers and other rare or orphan diseases, where the expected return on new drug development has been a disincentive to pharmaceuticals. […] In this project we exploit the poly-pharmacology of drugs to discover new indications via phenotypic screening of a panel of 19 well-characterized cell lines derived from solid tumors seen in children and adolescents. The goal is to identify approved drugs with previously unrecognized anticancer properties that has the potential to reveal new mechanisms and biological processes involved in carcinogenesis or drug resistance. We employed a titration-based paradigm (quantitative high-throughput screening or qHTS), where all compounds were tested at multiple concentrations for their effect on cell viability. Concentration-response curves (CRCs) were derived directly from the primary screen, and both potency and efficacy values were used to identify compounds with robust bioactivity profiles. […] These two assays will be used to validate active compounds and assess the correlation of compound's potency in 2D vs 3D cultures on selected cell lines. Assay Submitter: Nathalia J. Martinez, National Center for Advancing Translational Sciences, National Institutes of Health, Rockville, MD, USA; email: natalia.martinez@nih.gov Shen, M et al. Quantitative high-throughput phenotypic screening of pediatric cancer cell lines identifies multiple opportunities for drug repurposing. Oncotarget 2017 Dec 19;9(4):4758-4772. PMID 29435139.
The cells were obtained from University of North Carolina (UNC), Pediatric Preclinical Testing Program (PPT), and Coriell Institute (CI). qHTS viability in 3D culture: Cells were assayed in phenol red-free growth media at a density of 1,000 cells/well, with the exception of Daoy, and SH-N-SH which were assayed at 1,500 cells/ well. Thirty muL of cells were dispensed into 384-well, ULA, round bottom plates (Corning) using a Multidrop dispenser. […] Spheroid viability was first determined by high-content imaging using Hoechst 33342 and Propidium Iodide (PI, ThermoFisher Scientific), followed by addition of CellTiter-Glo 3D (Promega). […] Plates were incubated for 30 min at RT on a VWR microplate shaker (300 rpm) and analyzed for luminescence intensity using a ViewLux High-throughput CCD imager equipped with clear filters. […] The data were exported to Excel, and the average fluorescent intensities were used to calculate the ratio of PI over Hoechst, which was used to quantify viability. […]
Background: qHTS replaces the single test concentration by a dilution series.
With `CC[C@]1(O)C[C@@H]2CN(CCc3c([nH]c4ccccc34)[C@@](C(=O)OC)(c3cc4c(cc3OC)N(C)[C@H]3[C@@](O)(C(=O)OC)[C@H](OC(C)=O)[C@]5(CC)C=CCN6CC[C@]43[C@@H]65)C2)C1`, the “activity, negative = reduced viability” value is 12%. Turning to `COc1c(C)c2c(c(O)c1C/C=C(\C)CCC(=O)O)C(=O)OC2`, the Potency was 0.909 µM (active).

For `CC[C@H]1CN2CCc3cc(OC)c(OC)cc3[C@@H]2C[C@@H]1C[C@H]1NCCc2cc(OC)c(OC)cc21`, the Potency is 0.81 µM (active). With `CC(NCc1ccc2c(c1)nc(NC(=O)c1ccc(-c3cn[nH]c3)s1)n2CC(C)(C)O)C(C)(C)C` (centres undefined), the Potency was 0.722 µM (active).
